Test results taken from PubChem BioAssay AID429 (Emory University Molecular Libraries Screening Center, 2006).
In all, about 64,000 compounds went through this assay and about 220 (0.34%) were called active.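 How the source made its calls: active means inhibition above 50%; inactive means the rest.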 Only a selection was taken, and actives are over-represented in it overall.

What follows are molecules tested against Heat shock protein HSP 90-alpha (Homo sapiens) (UniProt P07900) (assay: Hsp90 geldanamycin-site probe displacement – cell lysate, fluorescence polarization, NCI-N417 lysate, primary screen (AID 429;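 further: 0% = tracer plus lysate wells and 100% = tracer alone without lysate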)). Conditions: NCI-N417 lysate Hsp90, Cy3B-geldanamycin FP displacement; at 30 µM; stronger effect = higher value.

| Compound | inhibition |
| --- | --- |
| Cc1[nH]c2ccccc2c1C(=O)CSCC(=O)O | -2.89% (inactive) |
| CC(=O)c1c(C)c[nH]c1C | 3.14% (inactive) |
| CN(C)CCOC(=O)C(c1ccccc1)C1(O)CCCC1 (stereo unspecified) | -3.68% (inactive) |
| O=c1cc(CSc2ccc(Cl)cc2)nc(N2CCOCC2)[nH]1 | -2.37% (inactive) |
| COc1cc(NCS(=O)(=O)c2ccc(C)cc2)c2ncccc2c1 | -1.2% (inactive) |
| O=C(O)CSC(NC(=O)c1cccnc1)(C(F)(F)F)C(F)(F)F | -0.65% (inactive) |
| O=C(CCN1C(=O)c2ccccc2C1=O)NCCN1CCOCC1 | -1.37% (inactive) |
| COc1cccc(NC(=O)c2ccccc2SC)c1 | -1.59% (inactive) |
| CCOC(=O)C1CCCN(Cc2nc(N)nc(Nc3ccc(C)cc3)n2)C1 (stereo unspecified) | -6.1% (inactive) |
| COc1cc(C2C(C(=O)Nc3ccc(F)cc3)=C(C)Nc3nc(CCCO)nn32)cc(OC)c1OC (stereo unspecified) | -1.54% (inactive) |
| O=C(O)CCC(=O)Nc1ccc(N2CCOCC2)cc1 | 8.24% (inactive) |
| CCCCSc1nnc(-c2ccc(NC(=O)CC)cc2)n1C | -0.77% (inactive) |
| O=C(CN(c1ccc2c(c1)OCCO2)S(=O)(=O)c1ccccc1)Nc1ccc2c(c1)OCO2 | 31.2% (inactive) |
| COc1ccc(CNC2CCCCC2)cc1 | -2.8% (inactive) |
| CCCn1c(=O)c2ccccc2n2c(SCC(=O)/C(C#N)=C(\C)N)nnc12 | -5.05% (inactive) |
| CCOC(=O)CSc1nc2c(sc(=S)n2CCc2ccccc2)c(=O)n1Cc1ccco1 | -1.25% (inactive) |
| COc1ccc(-c2nc(CS(=O)CC(=O)NCc3ccccn3)c(C)o2)cc1 (stereo unspecified) | 71.4% (active) |
| CNc1ncnc2c1ncn2[C@@H]1O[C@H](CO)[C@H](O)C1O (stereo partly specified) | -3.44% (inactive) |
| CCOc1cccc(/C(O)=C2/C(=O)C(=O)N(CCOC)C2c2ccncc2)c1 (stereo unspecified) | 2.34% (inactive) |
| Cc1ccc(C(=O)Nc2nnc(-c3cccs3)s2)cc1C | -0.3% (inactive) |
| CC(C)n1c(NCc2c[nH]c3ccccc23)nc2ccccc21 | 1.28% (inactive) |
| CC(c1cccnc1)N(CCN(C)C)C(=O)Nc1ccc(Cl)c(Cl)c1 (stereo unspecified) | -1.45% (inactive) |
| O=C(O)CCC(=O)NCc1ccc2[nH]c3c(c2c1)CCCC3 | 62.8% (active) |
| CC(C)Cn1c(N)c(C(=O)NCc2cccs2)c2nc3ccccc3nc21 | -3.05% (inactive) |

| Compound | inhibition |
| --- | --- |
| C=CCn1c(N)c(S(=O)(=O)c2cccs2)c2nc3ccccc3nc21 | -4.06% (inactive) |
| CCNc1nc(N)nc(Oc2ccc(OCC)nn2)n1 | -5.57% (inactive) |
| Cc1cccc(Cn2c(N3CCN(c4ccccc4)CC3)nc3c2c(=O)n(C)c(=O)n3C)c1 | -2.67% (inactive) |
| O=C(NCc1cn2ccsc2n1)Nc1cccc(Cl)c1 | -4.35% (inactive) |
| N#CC1=C(N)Oc2n[nH]c(CSc3ccccc3)c2C12C(=O)Nc1ccccc12 (stereo unspecified) | -11.3% (inactive) |
| COc1ccccc1NC1=NC(c2ccc(Cl)cc2)N=C(N)N1 (stereo unspecified) | 1.36% (inactive) |
| CCOC(=O)N1CCN(C(=O)c2nn(-c3ccc(C)cc3)c(=O)c3c2c2ccccc2n3C)CC1 | -3.87% (inactive) |
| O=C(CCC(=O)OCC(F)(F)C(F)F)NCc1ccccc1 | -3.91% (inactive) |
| NC(=O)C1=CN(C2OC(COP(=O)(O)OP(=O)(O)OC[C@H]3O[C@@H](n4cnc5c(N)ncnc54)C(OP(=O)(O)O)[C@H]3O)C(O)C2O)C=CC1 (stereo partly specified) | -0.66% (inactive) |
| CCNC(=O)CCc1nc(-c2ccc(C(C)(C)C)cc2)no1 | -1.56% (inactive) |
| CCCCc1nc2ccccc2c(NC(=O)CN2CCN(C)CC2)c1CCC | -1.26% (inactive) |
| CCC1(C)CC(=O)NC1=O (stereo unspecified) | 0.1% (inactive) |
| O=c1c(F)cn(C2CCCO2)c(=O)n1Cc1ccccc1Cl (stereo unspecified) | -6.6% (inactive) |
| CC(=O)C1=C(O)C(=O)N(c2ccc(S(N)(=O)=O)cc2)C1c1ccccc1F (stereo unspecified) | -1.25% (inactive) |
| CCOC(=O)CSC1=C(C#N)C(c2sccc2C)CC(=O)N1 (stereo unspecified) | -2.64% (inactive) |
| CC(=O)/C(C)=N/O | 5.45% (inactive) |
| CC(C)NS(=O)(=O)c1ccc(OCC(=O)Nc2ccc3c(c2)OCCO3)cc1 | -7.01% (inactive) |
| COc1ccccc1OCCOc1ccc(/C=N/n2cnnc2)cc1 | -1.96% (inactive) |
| O=C(NC1CCCCC1)N1CCc2[nH]c3ccccc3c2C1 | -4.69% (inactive) |
| Cn1c(=O)c2c(nc(SCC(=O)Nc3ccccc3N3CCCCC3)n2C)n(C)c1=O | -1.91% (inactive) |
| CC(C)C[C@H](NC(=O)[C@H](O)[C@H](N)Cc1ccccc1)C(=O)O | -2.1% (inactive) |
| COc1cccc(C2/C(=C(/O)c3ccc(F)cc3)C(=O)C(=O)N2CCN(C)C)c1 (stereo unspecified) | -1.56% (inactive) |
| COc1ccc(-c2nc(CS(=O)CC(=O)NCc3cccnc3)c(C)o2)cc1OC (stereo unspecified) | -3.8% (inactive) |
| O=C(c1ccc2c(c1)OCO2)N1CCNc2ccccc2C1 | -1.64% (inactive) |

| Compound | inhibition |
| --- | --- |
| NC(=O)Cn1c(=O)oc2ccccc21 | 2.54% (inactive) |
| Oc1ccc(Cl)cc1/C=N/c1nc2ccccc2[nH]1 | 1.09% (inactive) |
| CCCN(CCc1ccccc1)C1CCc2c(O)cccc2C1 (stereo unspecified) | -0.71% (inactive) |
| CCN(CC)S(=O)(=O)c1ccc(C(=O)Nc2cc(Br)cc3cccnc23)cc1 | 1.06% (inactive) |
| O=C(c1ccccc1)c1ccc2nc(N3CCCCC3)c3nncn3c2c1 | -6.65% (inactive) |
| Cc1ccc(F)cc1NC(=O)Cc1nn(C)c(=O)c2ccccc12 | -2.07% (inactive) |
| CC1CN(c2cc(=O)n(-c3cccc(Br)c3)c(=O)[nH]2)CC(C)O1 (stereo unspecified) | 1.65% (inactive) |
| Cc1cc2c(cc1C)NC(c1ccccn1)C1=C(CC(C)(C)CC1=O)N2 (stereo unspecified) | 0.74% (inactive) |
| CCSc1nc2c(c(=O)[nH]1)C(c1cccnc1)C(C(=O)OC(C)C)=C(C)N2 (stereo unspecified) | -0.2% (inactive) |
| Cc1c(C(=O)OCC(=O)N(CCC#N)c2ccccc2)oc2c1ccc1ccccc12 | 0.74% (inactive) |
| NS(=O)(=O)c1ccc(CCNC(=O)Nc2ccc(Cl)cc2)cc1 | -2.49% (inactive) |
| Nc1ccc2c3c(cccc13)C(=O)NC2=O | 7.71% (inactive) |
| COc1ccc(C2CC(c3ccc(C)cc3)Nc3ncnn32)cc1 (stereo unspecified) | -1.24% (inactive) |
| CCn1cc(C(=O)N2CC=C(c3ccccc3)CC2)c(=O)c2ccc(C)nc21 | -3.28% (inactive) |
| CC(C)(C)c1ccc(NC(=O)NCc2ccco2)cc1 | -5.65% (inactive) |
| COc1cccc(NC(=O)C(C)Oc2ccccc2)c1 (stereo unspecified) | 86.4% (active) |
| COc1cc(NC(C)CCCNC(C)C)c2ncccc2c1 (stereo unspecified) | 95.6% (active) |
| COc1ccc(Cn2cccc(NC(=O)Nc3ccc(C#N)cc3)c2=O)cc1 | -1.69% (inactive) |
| CC(=O)Oc1cccc(N2C(=O)CC(Nc3ccc(N4CCOCC4)cc3)C2=O)c1 (stereo unspecified) | 10.2% (inactive) |
| COC(=O)c1cc(S(=O)(=O)NC2CCN(Cc3ccccc3)CC2)cn1C | -0.68% (inactive) |
| COc1cc(Cl)cc(C2NC(=O)NC(C)=C2C(=O)NCc2ccccc2)c1O (stereo unspecified) | -1.82% (inactive) |
| COc1cc(OC)cc(-c2nc3nc(C)c(CCC(=O)NCc4ccco4)c(C)n3n2)c1 | 1.84% (inactive) |
| CCCOC(=O)Cc1c(O)c2ccccc2[nH]c1=O | 1.56% (inactive) |
| Cc1c(-c2nn(C)c(=O)c3ccccc23)oc2ccc(F)cc2c1=O | 89.8% (active) |

| Compound | inhibition |
| --- | --- |
| Cc1ccc2[nH]c3c(c2c1)CN(C(=O)CN1CCN(c2ccccc2)CC1)CC3 | 92.3% (active) |
| COc1cc(NCCCC#N)c2ncccc2c1 | -2.3% (inactive) |
| C[C@H](NC(=O)NCCc1ccccc1)C(=O)O | 1.74% (inactive) |
| COc1cc(NS(=O)(=O)c2cccc3nsnc23)c2ncccc2c1 | 0.42% (inactive) |
| Cc1ccc(S(=O)(=O)N(C)CC(=O)NC2CCCC2)cc1 | -0.25% (inactive) |
| Cc1ccc(C2(c3ccc(C)cc3)NC(=O)N(Cc3c(C)noc3C)C2=O)cc1 | 1.01% (inactive) |
| C=CC1(C)CC(=O)C2(O)C(C)(O1)C(OC(C)=O)C(O)C1C(C)(C)CCC(O)C12C (stereo unspecified) | -0.45% (inactive) |
| COc1ccc(Cl)cc1S(=O)(=O)Nc1cccc(C(=O)O)c1 | -0.7% (inactive) |
| CCC(CC)C(=O)Nc1cc(C(=O)OC)cc(C(=O)OC)c1 | -13.5% (inactive) |
| O=c1nc2s/c(=C\c3ccco3)c(=O)n2nc1Cc1ccccc1 | -6.3% (inactive) |
| Cc1ccc(S(=O)(=O)NC(=O)N2CCCC(C)(C)C2)cc1 | -0.1% (inactive) |
| NC1CCN(O)C1=O (stereo unspecified) | -1.33% (inactive) |
| CN(c1ccccc1)c1ccc(/C=c2\s/c(=C(/C#N)C(=O)C(C)(C)C)n(Cc3ccco3)c2=O)cc1 | 50.6% (active) |
| COc1cc2c(cc1OC)C(c1ccncc1)CC(=O)N2 (stereo unspecified) | -0.47% (inactive) |
| O=C(NCCCN1CCN(Cc2ccccc2)CC1)C1CCN(S(=O)(=O)N2CCCC2)CC1 | -1.77% (inactive) |
| COc1cc(N=C2C=CC(=O)C=C2)c2ncccc2c1 | 3.25% (inactive) |
| COc1cccc(Nc2ncccc2C(=O)O)c1 | 1.09% (inactive) |
| O=C(CCCCn1c(=O)[nH]c2ccccc2c1=O)NCc1ccc2c(c1)OCO2 | -3.39% (inactive) |
| COc1nc(Oc2ccc(=O)n(C)n2)nc(N(C)C)n1 | -0.95% (inactive) |
| Cc1cc(C)nc(SCc2nnc(SCC(=O)OC3CCCCC3)o2)n1 | -0.1% (inactive) |
| O=C1[C@@H]2C(Cc3ccc(O)cc3)NC3(C(=O)Nc4ccc(F)cc43)[C@@H]2C(=O)N1c1ccc(F)cc1 (stereo partly specified) | -5.22% (inactive) |
| Cc1ccc(C)c(N(CC(=O)NCc2ccco2)C(=O)CCC(=O)Nc2ccccn2)c1 | -5.16% (inactive) |
| CCN(CC)Cc1c(C(=O)OC)nnn1-c1nonc1N | -0.51% (inactive) |
| COc1cccc(CN2C(=O)CCC2(C)C(=O)NC2CCCCCC2)c1 (stereo unspecified) | -0.1% (inactive) |
